Test results: PubChem BioAssay (EPA / NIEHS)
Some structures have more than one record in an assay (separate samples or runs), and their calls can disagree. The source made the active and inactive calls. The calls were made as follows: active = hit-call score of the fitted dose curve at least 0.9, where 1 is the maximum; inactive = score below 0.9.

Test: ATG_TAL_CIS: Attagene CIS-FACTORIAL HepG2 Assay for human TAL Basal Promoter (AID 2282966)
Conditions: HepG2 Attagene cis-factorial TAL promoter reporter; actives raise or lower the signal
Procedure: ATG_CIS is a cell-based, multiplexed-readout assay that uses HepG2, a human liver cell line, with measurements taken at 24 hours after chemical dosing in a 24-well plate.ATG_TAL_CIS is one of 52 assay component(s) measured or calculated from the ATG_CIS assay. It is designed to make measurements of mRNA induction, a form of inducible reporter, as detected with fluorescence intensity signals by Reverse transcription polymerase chain reaction (RT-PCR) and Capillary electrophoresis technology.Data from the assay component ATG_TAL_CIS was analyzed into 1 assay endpoint. This assay endpoint, ATG_TAL_CIS, was analyzed with bidirectional fitting relative to DMSO as the negative control and baseline of activity. Using a type of inducible reporter, measures of mRNA for gain or loss-of-signal activity can be used to understand the background control at the transcription factor-level as they relate to the gene . Furthermore, this assay endpoint can be referred to as a secondary readout, because this assay has produced multiple assay endpoints where this one serves a background control function. To generalize the intended target to other relatable targets, this assay endpoint is annotated to the background measurement intended target family, where the subfamily is internal marker.
Human liver HepG2 cells are transiently transfected with multiple reporter transcription units (MRTUs) in 6-well plates using FuGene 6 reagent (Roche; 3 ml FuGene/1 mg DNA). The MRTU constructs are regulated by a cis-regulating element (promoter). […] A major difference between the CIS and TRANS system is that in CIS activities of endogenous TFs are measured, whereas the TRANS assay evaluates changes in activities of exogenous, chimeric NR-Gal4 proteins. […] At the end of 24 hour incubation, total RNA was isolated using TriZol reagent (Invitrogen). The isolated RNA is then reverse-transcribed using oligo(dT) primer and Mo-MLV reverse transcriptase (Invitrogen) with DNAse I (Ambion) treatment for 30 min. The one-tenth of the produced cDNA was amplified by PCR using Taq DNA polymerase (Invitrogen) and two reporter sequence-specific primers. The PCR products were fluorescently labeled by primer extension with 6-arboxyfluorescein (6-FAM) 5'-labeled reporter sequence-specific primer (2 min at 95 C, 20 s at 68 C and 10 min at 72 C) and these products were digested with 5U of HpaI (New England Biolabs) for 2h at 37 C. The fragments were purified using Qiaquick PCR columns (Qiagen), analyzed on an ABI 3130xL genetic analyzer (Applied Biosystems) with peak positions identified by using a set of X-rhodamine (ROX)-labeled MapMarker1000 molecular weight standards (BioVentures). The raw capillary electrophoresis data was processed using Attagraph software (Attagene).

| SMILES | outcome | AC50 |
| --- | --- | --- |
| CCCOC(=O)NCCCN(C)C | inactive | – |
| N#CSCSc1nc2ccccc2s1 | inactive | – |
| CCCCOC(=O)[C@@H](C)Oc1ccc(Oc2ccc(C(F)(F)F)cn2)cc1 | inactive | – |
| CCSC(=O)N(CC(C)C)CC(C)C | inactive | – |
| COC(=O)CSc1cc(N=c2sc(=O)n3n2CCCC3)c(F)cc1Cl | inactive | – |
| CCN(Cc1c(F)cccc1Cl)c1c([N+](=O)[O-])cc(C(F)(F)F)cc1[N+](=O)[O-] | inactive | – |
| C[C@]12CC[C@@H]3c4ccc(O)cc4C[C@@H](CCCCCCCCCS(=O)CCCC(F)(F)C(F)(F)F)[C@H]3[C@@H]1CC[C@@H]2O (stereo not given in full) | inactive | – |
| CCCCOCCOCCOCc1cc2c(cc1CCC)OCO2 | inactive | – |
| CCOC(=O)COc1cc(-n2ncc(C(F)(F)F)c(C)c2=O)c(F)cc1Cl | inactive | – |
| C=CCOC(Cn1ccnc1)c1ccc(Cl)cc1Cl (stereo not given) | inactive | – |
| Oc1ccc(C(c2ccc(O)cc2)C(Cl)(Cl)Cl)cc1 | inactive | – |
| CCCCCOC(=O)COc1cc(N2C(=O)C3=C(CCCC3)C2=O)c(F)cc1Cl | inactive | – |
| COC(=O)c1ccccc1S(=O)(=O)NC(=O)Nc1nc(OC(F)F)cc(OC(F)F)n1 | inactive | – |
| CC(=O)[C@H]1CC[C@H]2[C@@H]3CCC4=CC(=O)CC[C@]4(C)[C@H]3CC[C@]12C | inactive | 177 µM (active) |
| CC(C)(c1ccc(O)cc1)c1ccc(O)cc1 | inactive | 162 µM (active) |
| CCNc1nc(N)nc(Cl)n1 | inactive | – |
| COC(=O)c1ccc(CNS(C)(=O)=O)cc1S(=O)(=O)NC(=O)Nc1nc(OC)cc(OC)n1 | inactive | – |
| CC(C)(C)[C@@H](O)[C@@H](Cc1ccc(Cl)cc1)n1cncn1 | inactive | – |
| CCC(O)=C1C(=O)CC(C(=O)O)CC1=O (stereo not given) | inactive | – |

| SMILES | outcome | AC50 |
| --- | --- | --- |
| COCCO | inactive | – |
| CC(=O)S[C@@H]1CC2=CC(=O)CC[C@]2(C)[C@H]2CC[C@@]3(C)[C@@H](CC[C@@]34CCC(=O)O4)[C@H]12 | inactive | – |
| O=C(c1ccc(O)cc1O)c1ccc(O)cc1O | inactive | – |
| Cc1nn(C)c(Oc2ccccc2)c1C=NOCc1ccc(C(=O)OC(C)(C)C)cc1 | inactive | – |
| S=C([S-])NCCNC(=S)[S-].[Mn+2] | inactive | – |
| COC(=O)c1c(Cl)nn(C)c1S(=O)(=O)NC(=O)Nc1nc(OC)cc(OC)n1 | inactive | – |
| O=C(O)c1ccccc1 | inactive | – |
| COC(=O)c1ccccc1C(=O)O | inactive | – |
| O=C(c1ccccc1)C1CCCCC1 | inactive | – |
| CC(C)CCCCCCc1ccc(O)cc1 | inactive | – |
| CCC(C)OC(=O)N1CCCCC1CCO (stereo not given) | inactive | – |
| c1ccc(Nc2ccccc2)cc1 | inactive | – |
| CCOC(=O)C(C)Oc1ccc(Oc2cnc3cc(Cl)ccc3n2)cc1 (stereo not given) | inactive | – |
| CCCN(CCC)C(=O)SCC | inactive | – |
| COC(=O)c1cccc(C)c1S(=O)(=O)NC(=O)Nc1nc(OCC(F)(F)F)nc(N(C)C)n1 | inactive | – |
| CCCCCCC(C)OC(=O)COc1nc(F)c(Cl)c(N)c1Cl (stereo not given) | inactive | – |
| COc1nc(C)nc(NC(=O)NS(=O)(=O)c2ccccc2OCCCl)n1 | inactive | – |
| CCCCC(CC)CN1C(=O)C2C3C=CC(C3)C2C1=O (stereo not given) | inactive | – |
| C[C@]12C[C@H](O)[C@H]3[C@@H](CCC4=CC(=O)CC[C@@]43C)[C@@H]1CC[C@@H]2C(=O)CO | inactive | – |
